We go through 40 compounds from PubChem BioAssay (EPA / NIEHS).

The structures appear in SMILES notation. Records with an inconclusive call do not appear. The source made the active and inactive calls. How the source made its calls: active means hit-call score of the fitted dose curve at least 0.9, where 1 is the maximum; inconclusive means response in the unintended direction; inactive means score below 0.9.

Chain of Androgen receptor (Homo sapiens) (P10275 whole entry, looked up, the tested form may be a part): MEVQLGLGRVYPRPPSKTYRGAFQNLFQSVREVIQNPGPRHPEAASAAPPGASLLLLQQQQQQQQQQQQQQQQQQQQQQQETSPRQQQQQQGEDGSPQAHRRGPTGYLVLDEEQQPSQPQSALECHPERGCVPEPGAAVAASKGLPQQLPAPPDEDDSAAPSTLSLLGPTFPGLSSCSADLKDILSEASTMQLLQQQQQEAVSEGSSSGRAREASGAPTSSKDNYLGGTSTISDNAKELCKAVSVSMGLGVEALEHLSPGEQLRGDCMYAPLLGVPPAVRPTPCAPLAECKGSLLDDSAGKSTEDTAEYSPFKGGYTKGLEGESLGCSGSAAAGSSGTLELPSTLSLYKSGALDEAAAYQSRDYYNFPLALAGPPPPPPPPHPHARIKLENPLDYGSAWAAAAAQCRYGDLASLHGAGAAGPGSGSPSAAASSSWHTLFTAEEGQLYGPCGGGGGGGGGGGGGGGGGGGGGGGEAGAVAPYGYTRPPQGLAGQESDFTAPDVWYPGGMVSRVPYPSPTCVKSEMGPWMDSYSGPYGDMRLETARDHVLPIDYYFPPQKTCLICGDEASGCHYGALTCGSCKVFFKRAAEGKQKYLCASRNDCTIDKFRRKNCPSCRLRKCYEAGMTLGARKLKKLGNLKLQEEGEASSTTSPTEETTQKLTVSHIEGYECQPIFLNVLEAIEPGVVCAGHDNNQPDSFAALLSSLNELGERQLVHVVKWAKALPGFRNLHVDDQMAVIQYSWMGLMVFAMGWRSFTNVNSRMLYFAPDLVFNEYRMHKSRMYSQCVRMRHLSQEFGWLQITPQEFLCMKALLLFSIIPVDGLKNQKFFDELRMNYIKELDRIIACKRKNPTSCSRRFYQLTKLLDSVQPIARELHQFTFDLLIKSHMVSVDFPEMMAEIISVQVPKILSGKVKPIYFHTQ

The assay deals with Androgen receptor (Homo sapiens) (UniProt P10275). As to the kind of experiment: ATG_AR_TRANS: Attagene TRANS-FACTORIAL HepG2 Assay for human Androgen Receptor (AR) (AID 2282973). Conditions: HepG2 Attagene TRANS-FACTORIAL AR reporter transcription. Put shortly:
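Transcriptional activity of an exogenous AR–Gal4 fusion read as GAL4-UAS reporter transcript levels in transfected human HepG2 cells after 24 h dosing. Detection via RT-PCR, 6-FAM labelling, HpaI digest and capillary electrophoresis; increase over DMSO baseline.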
Regarding `CCCCCCCC(=O)OCCCCCC`, the compound was called inactive. Same read-out and setting: with `COC(=O)C(F)(F)C(F)(F)C(F)(F)C(F)(F)C(F)(F)F` the entry was “inactive”; with `CC(=O)O[C@@H]1C[C@@H]2CC[C@@]1(C)C2(C)C`, “inactive”.

Turning to `CCCCC(CC)COC(=O)/C=C/c1ccc(OC)cc1` (stereo not given), the result was inactive. On the same count and under the same terms, the entry for `CCCCCCCCCC(C)=O` is “inactive”; for `CCCC(=O)OCC(COC(=O)CCC)OC(=O)CCC` it is “inactive”. The same measure, in the same setting: the entry for `CC1=CCC2C(C1)C2(C)C` (stereo not given) is “inactive”. The same measure, in the same setting: the entry for `c1ccc(Sc2ccccc2)cc1` is “inactive”; for `COc1ccc(C)cc1N` it is “inactive”. On to `CC(=O)Nc1ccc(S(N)(=O)=O)cc1`, for which the outcome was inactive. The same measure, in the same setting: the entry for `CCO[Si](C)(C)OCC` is “inactive”. The same measure, in the same setting: the entry for `CC(C)CCOCCC(C)C` is “inactive”; for `C=CC/C=C/C/C=C/C/C=C/C` it is “inactive”. On the same count and under the same terms, with `C=C(C)C(=O)OCCOC(=O)C(=C)C` the entry was “inactive”; with `CCC(O)CO` (stereo not given), “inactive”; with `C=CCOC(=O)/C=C\C(=O)OCC=C`, “inactive”. For the compound `CC1=CCC2C(=O)OC(=O)C2C1` (stereo not given), the result was inactive. Same read-out and setting: the entry for `CCC(C)(C)C1CCC(=O)CC1` is “inactive”; for `O=C(OC(=O)C(F)(F)C(F)(F)F)C(F)(F)C(F)(F)F` it is “inactive”.

For `CCCCC1CCC(O)CC1` (stereo not given), the result was inactive. On to `CCCCCCCCCCCC[N+](C)(C)Cc1ccccc1`, for which the compound was called inactive. The same measure, in the same setting: with `NC(=O)OCC(COC(N)=O)c1ccccc1` the entry was “inactive”; with `CCCCC[C@H](O)CC(=O)CCc1ccc(O)c(OC)c1`, “inactive”; with `BrCc1cccc(Oc2ccccc2)c1`, “inactive”.

With `CCN(CC)c1ccc(N=Nc2ccccc2)cc1`, the compound was called inactive.

Turning to `C=CCOCC(O)CCl` (stereo not given), the result was inactive. On the same count and under the same terms, the entry for `C=CC(=O)OCCOC(=O)C=C` is “inactive”; for `Clc1cccnc1` it is “inactive”; for `CSc1nnc(C(C)(C)C)c(=O)[nH]1` it is “inactive”. The same measure, in the same setting: with `Cc1cccc(C(=O)O)c1` the entry was “inactive”; with `NCC(F)(F)C(F)(F)C(F)(F)C(F)(F)C(F)(F)C(F)(F)C(F)(F)F`, “inactive”. On the same count and under the same terms, the entry for `CC/C=C\C/C=C\C/C=C\CCCCCCCC(=O)OC` is “inactive”. For the compound `O=C[C@@H](O)[C@H](O)[C@H](O)CO`, the call was inactive. Turning to `CC(=O)C1(C)CC2=C(CCCC2(C)C)CC1C` (stereo not given), the AC50 is 158 µM (active). Regarding `CCCCCCCCCCC`, the outcome was inactive.

Take `O=S(=O)(O)c1cc(S(=O)(=O)O)c2ccc3c(S(=O)(=O)O)cc(S(=O)(=O)O)c4ccc1c2c43`: the compound was called inactive. In the case of `Clc1sc(Cl)c(Cl)c1Cl`, the compound was called inactive. On to `COCc1c(C(C)C)nc(C(C)C)c(/C=C/[C@@H](O)C[C@@H](O)CC(=O)O)c1-c1ccc(F)cc1`, for which the call was inactive.

With `Cc1cc(=O)n(-c2ccccc2)n1C`, the compound was called inactive. Same read-out and setting: with `C[C@H]1C[C@@H]2[C@H]([C@@H](O)C[C@@]3(C)[C@H]2CC[C@]3(O)C(=O)CO)[C@@]2(C)C=CC(=O)C=C12` the entry was “inactive”.
